Test results: PubChem BioAssay (Tox21)
Several values for one entry are separate records, joined by “and”; a condition that tells them apart may be missing. Equal values may be shown once. Inconclusive results are not listed. Where a call stands in place of a potency, no number is given. Where a structure was tested more than once in an assay, its records may differ in their call. Activity calls are given as the source filed them. Unless noted, the call rests on the fitted dose curve; in most records, active means well fitted curve in the direction sought with a large enough effect in the repeat runs; inconclusive means weak or mixed curves; inactive means no such curve, though single readings can be large; an effect the other way counts as inactive or inconclusive.

Legend:
[1] = qHTS assay to test for compound auto fluorescence at 535 nm (green) in HEK293 cells (AID 720680); settings: green autofluorescence 485/535 nm; series mostly up to 91.3 µM
[2] = qHTS assay to test for compound auto fluorescence at 460 nm (blue) in HEK293 cell free culture (AID 720681); settings: cell-free medium, autofluorescence 405/460 nm (blue); series mostly up to 91.3 µM
Outline: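 Compounds were added to cell-free DMEM with 10% FBS and fluorescence read directly. The blue channel used 405 nm excitation and 460 nm emission, with triamterene as the reference fluorophore.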

[3] = qHTS assay to test for compound auto fluorescence at 535 nm (green) in HEK293 cell free culture (AID 720682); settings: cell-free medium, green autofluorescence 485/535 nm; series mostly up to 91.3 µM
Outline: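 Measurement is a direct plate read of green fluorescence (485 nm in, 535 nm out) after compound addition to serum-supplemented DMEM lacking cells, with fluorescein used to express intensities.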

[4] = qHTS assay to test for compound auto fluorescence at 590 nm (red) in HEK293 cell free culture (AID 720683); settings: cell-free medium autofluorescence, Ex540/Em590 red; series mostly up to 91.3 µM
Outline: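 Cell-free wells of DMEM with 10% FBS received compound, and intrinsic fluorescence was read at excitation/emission 540/590 nm. Values expressed as equivalence to Rose Bengal sodium.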

[5] = qHTS assay to test for compound auto fluorescence at 590 nm (red) in HepG2 cell free culture (AID 720684); settings: cell-free medium autofluorescence, red 540/590 nm; series mostly up to 91.3 µM
Outline: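 Compound was pinned into wells holding MEM with 10% FBS and no cells, and red fluorescence was read at Ex/Em 540/590 nm. Signal is expressed as auto fluorescence equivalency relative to Rose Bengal sodium.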

[6] = qHTS assay to test for compound auto fluorescence at 460 nm (blue) in HepG2 cell free culture (AID 720685); settings: Cell-free culture medium, blue autofluorescence 405/460 nm; series mostly up to 91.3 µM
Outline: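 Compound (23 nL) or DMSO pinned into cell-free MEM with 10% FBS; blue fluorescence read at 405/460 nm excitation/emission, expressed as auto-fluorescence equivalency to triamterene.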

[7] = qHTS assay to test for compound auto fluorescence at 535 nm (green) in HepG2 cell free culture (AID 720686); settings: Cell-free medium, green autofluorescence 485/535 nm; series mostly up to 91.3 µM
[8] = qHTS assay to test for compound auto fluorescence at 460 nm (blue) in HepG2 cells (AID 720687); settings: autofluorescence 405/460 nm, 1 h; series mostly up to 91.3 µM
Outline: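 HepG2 cells in MEM with 10% FBS, attached overnight at 37 C, were exposed to compound or DMSO for 1 hr at 37 C, 5% CO2. Blue fluorescence was read at 405/460 nm, with triamterene as reference fluorophore.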

[9] = biological target: Glucocorticoid receptor (Homo sapiens) (UniProt P04150); assay: qHTS assay to identify small molecule agonists of the glucocorticoid receptor (GR) signaling pathway (AID 720691; active means well fitted activation curve with a large enough effect in the signal ratio in the repeat runs, not every such curve was filed as active; the % refers to the signal ratio); settings: GR-bla HeLa, beta-lactamase reporter ratio, 18 h; series mostly up to 62.4 µM
Outline: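 GR-bla HeLa cells carrying a GRE-driven beta-lactamase reporter, exposed to compounds for 18 h at 37 C. Reporter activation read as fluorescence after 2 h with LiveBLAzer B/G FRET substrate at room temperature.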

[10] = biological target: Glucocorticoid receptor (Homo sapiens) (UniProt P04150); assay: qHTS assay to identify small molecule antagonists of the glucocorticoid receptor (GR) signaling pathway (AID 720692; active means well fitted inhibition curve with a large enough effect in the signal ratio in the repeat runs, not every such curve was filed as active; the % refers to the signal ratio; further: potency means the concentration at half of the fitted maximal effect); settings: GR-bla HeLa, beta-lactamase FRET ratio, dexamethasone-stimulated, 18 h; series mostly up to 58.5 µM
Outline: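 GR-bla HeLa cells carrying a GRE-driven beta-lactamase reporter received compound after 4 h plating, then dexamethasone (5 nM final). After 18 h at 37C, the FRET substrate was loaded for 2 h at room temperature and fluorescence read.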

[11] = qHTS assay to identify small molecule antagonists of the glucocorticoid receptor (GR) signaling pathway - cell viability counter screen (AID 720693); settings: GR-bla HeLa viability, CellTiter-Glo luminescence, 18 h, with 5 nM dexamethasone present; series mostly up to 58.5 µM; further: nearly all actives have a fitted effect of over 55% in size
[12] = qHTS assay for identifying genotoxic compounds that show differential cytotoxicity against isogenic chicken DT40 cell lines with known DNA damage response pathways - wild type cell line (AID 743012); settings: DT40 wild type chicken cells viability, CellTiter-Glo, 40 h; series mostly up to 68.4 µM; further: nearly all actives have a fitted effect of over 60% in size; further: potency means the concentration at half of the fitted maximal effect
Outline: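 Wild-type DT40 cells (300/well) exposed to compounds for 40 hours at 37 C/5% CO2. Viability read by CellTiter-Glo luminescence after 30 min at room temperature.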

[13] = qHTS assay for identifying genotoxic compounds that show differential cytotoxicity against isogenic chicken DT40 cell lines with known DNA damage response pathways - Rev3 mutant cell line (AID 743014); settings: chicken DT40 Rev3-/- viability, CellTiter-Glo, 40 h; series mostly up to 68.4 µM; further: nearly all actives have a fitted effect of over 55% in size; further: potency means the concentration at half of the fitted maximal effect
[14] = qHTS assay for identifying genotoxic compounds that show differential cytotoxicity against isogenic chicken DT40 cell lines with known DNA damage response pathways - Rad54/Ku70 mutant cell line (AID 743015); settings: DT40 Rad54/Ku70 mutant viability, CellTiter-Glo, 40 h; series mostly up to 66.8 µM; further: nearly all actives have a fitted effect of over 60% in size; further: potency means the concentration at half of the fitted maximal effect
[15] = qHTS assay to identify small molecule antagonists of the androgen receptor (AR) signaling pathway - cell viability counter screen (AID 743033; further: nearly all actives have a fitted effect of over 45% in size); settings: AR-bla HEK293 viability, CellTiter-Glo luminescence, 16 h; series mostly up to 58.5 µM
[16] = qHTS assay to identify small molecule antagonists of the androgen receptor (AR) signaling pathway using the MDA cell line - cell viability counter screen (AID 743041; further: nearly all actives have a fitted effect of over 45% in size); settings: MDA-kb2 viability, CellTiter-Fluor, 16 h, cells co-treated with R1881 androgen agonist; series mostly up to 70.3 µM
Outline: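 MDA-kb2 AR-luc cells (MMTV-luciferase, AR/GR responsive) treated with compounds plus R1881 agonist for 16 h at 37C. CellTiter-Fluor added at 15.5 h; fluorescence read after 30 min in the same wells.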

[17] = biological target: Androgen receptor (Homo sapiens) (UniProt P10275); assay: qHTS assay to identify small molecule antagonists of the androgen receptor (AR) signaling pathway (AID 743035; active means well fitted inhibition curve with a large enough effect in the signal ratio in the repeat runs, not every such curve was filed as active; the % refers to the signal ratio; further: potency means the concentration at half of the fitted maximal effect); settings: HEK293 AR-UAS-bla, R1881-stimulated, beta-lactamase FRET, 16 h; series mostly up to 58.5 µM
Outline: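 HEK293 cells stably carrying UAS-beta-lactamase reporter, 2,000/well, given compounds plus R1881 agonist and incubated 16 h at 37C. LiveBLAzer B/G FRET substrate then added for 2 h at room temperature before fluorescence reading.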

[18] = biological target: Androgen receptor (Homo sapiens) (UniProt P10275); assay: qHTS assay to identify small molecule agonists of the androgen receptor (AR) signaling pathway (AID 743036; active means well fitted activation curve with a large enough effect in the signal ratio in the repeat runs, with a control signal flat, not every such curve was filed as active; the % refers to the signal ratio); settings: HEK293 AR-UAS-bla GripTite, beta-lactamase FRET ratio, 16 h; series mostly up to 62.4 µM
Outline: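 Beta-lactamase under UAS control, stably integrated in HEK293 GripTite cells, reports receptor activation. After 16 h compound treatment, cells received FRET substrate for 2 h at room temperature before fluorescence reading.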

[19] = biological target: Androgen receptor (Homo sapiens) (UniProt P10275); assay: qHTS assay to identify small molecule agonists of the androgen receptor (AR) signaling pathway using the MDA cell line (AID 743040; further: nearly all actives have a fitted effect of over 20% in size); settings: MDA-kb2 AR-luc cells, MMTV luciferase, 16 h; series mostly up to 70.3 µM
Outline: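 MDA-kb2 breast carcinoma cells carrying MMTV-luciferase (responsive to AR and GR), plated 5 h then treated 16 h with compounds at 37C, 0% CO2. Read-out was ONE-Glo luminescence after 30 min at room temperature.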

[20] = biological target: Androgen receptor (Homo sapiens) (UniProt P10275); assay: qHTS assay to identify small molecule antagonists of the androgen receptor (AR) signaling pathway using the MDA cell line (AID 743042; further: nearly all actives have a fitted effect of over 55% in size; further: potency means the concentration at half of the fitted maximal effect); settings: MDA-kb2 AR-luc, MMTV luciferase, R1881 antagonist, 16 h; series mostly up to 70.3 µM
Outline: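 MDA-kb2 breast carcinoma cells carrying MMTV-luciferase (AR/GR responsive) were co-treated with compounds and the agonist R1881 for 16 h at 37C. Inhibition read as ONE-Glo luminescence; CellTiter-Fluor fluorescence measured in parallel for cytotoxicity.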

Glucocorticoid receptor (Homo sapiens), sequence (P04150 whole entry, looked up): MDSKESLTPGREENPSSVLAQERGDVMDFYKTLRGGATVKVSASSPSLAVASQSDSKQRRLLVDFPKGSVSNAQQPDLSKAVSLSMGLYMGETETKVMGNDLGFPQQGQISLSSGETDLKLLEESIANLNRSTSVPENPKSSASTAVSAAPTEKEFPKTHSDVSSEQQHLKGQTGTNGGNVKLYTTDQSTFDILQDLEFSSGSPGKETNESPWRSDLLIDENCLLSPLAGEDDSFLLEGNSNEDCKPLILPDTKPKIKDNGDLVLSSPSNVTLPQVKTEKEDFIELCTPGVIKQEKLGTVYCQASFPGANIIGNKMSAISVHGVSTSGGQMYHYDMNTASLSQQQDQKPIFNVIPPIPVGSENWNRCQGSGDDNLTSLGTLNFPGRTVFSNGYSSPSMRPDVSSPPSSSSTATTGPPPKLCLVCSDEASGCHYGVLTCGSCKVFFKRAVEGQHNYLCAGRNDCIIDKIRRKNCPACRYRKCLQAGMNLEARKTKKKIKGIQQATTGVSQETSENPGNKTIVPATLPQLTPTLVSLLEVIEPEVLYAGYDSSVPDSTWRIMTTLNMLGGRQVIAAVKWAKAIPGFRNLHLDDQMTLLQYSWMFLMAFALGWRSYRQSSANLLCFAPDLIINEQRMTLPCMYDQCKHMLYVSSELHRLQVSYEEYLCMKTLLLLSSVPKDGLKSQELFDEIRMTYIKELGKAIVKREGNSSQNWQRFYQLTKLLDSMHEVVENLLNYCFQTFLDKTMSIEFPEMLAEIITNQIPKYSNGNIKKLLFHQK
Androgen receptor (Homo sapiens), sequence (P10275 whole entry, looked up): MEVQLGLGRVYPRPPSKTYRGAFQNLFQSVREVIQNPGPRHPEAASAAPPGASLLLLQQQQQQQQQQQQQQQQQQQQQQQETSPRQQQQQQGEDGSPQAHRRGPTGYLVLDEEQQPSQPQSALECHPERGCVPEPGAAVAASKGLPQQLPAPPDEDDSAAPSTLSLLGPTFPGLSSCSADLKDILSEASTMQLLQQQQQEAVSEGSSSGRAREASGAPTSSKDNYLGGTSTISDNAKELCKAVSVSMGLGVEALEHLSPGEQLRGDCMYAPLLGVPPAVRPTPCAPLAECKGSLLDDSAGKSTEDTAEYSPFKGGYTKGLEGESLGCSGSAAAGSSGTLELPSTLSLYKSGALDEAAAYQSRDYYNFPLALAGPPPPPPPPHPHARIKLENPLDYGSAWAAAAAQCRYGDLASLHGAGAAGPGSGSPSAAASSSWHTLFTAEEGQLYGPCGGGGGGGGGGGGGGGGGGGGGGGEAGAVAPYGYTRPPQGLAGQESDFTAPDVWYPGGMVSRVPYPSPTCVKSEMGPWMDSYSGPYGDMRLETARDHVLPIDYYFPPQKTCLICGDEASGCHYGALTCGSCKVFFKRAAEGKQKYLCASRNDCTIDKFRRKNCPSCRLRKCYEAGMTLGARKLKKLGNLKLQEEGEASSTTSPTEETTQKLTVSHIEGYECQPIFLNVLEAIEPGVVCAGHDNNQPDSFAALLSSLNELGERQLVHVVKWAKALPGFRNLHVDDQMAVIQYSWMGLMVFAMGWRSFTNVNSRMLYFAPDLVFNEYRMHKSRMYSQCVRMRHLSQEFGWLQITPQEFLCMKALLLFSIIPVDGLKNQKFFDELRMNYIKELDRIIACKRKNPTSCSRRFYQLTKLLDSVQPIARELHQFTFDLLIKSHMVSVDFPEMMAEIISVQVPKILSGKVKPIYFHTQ

| Structure (SMILES) | Potency [1] | outcome [2] | Potency [3] | Potency [4] | Potency [5] | outcome [6] | Potency [7] | outcome [8] | Potency [9] | Potency [10] | Potency [11] | Potency [12] | Potency [13] | Potency [14] | Potency [15] | Potency [16] | Potency [17] | outcome [18] | Potency [19] | Potency [20] |
| --- | --- | --- | --- | --- | --- | --- | --- | --- | --- | --- | --- | --- | --- | --- | --- | --- | --- | --- | --- | --- |
| CC(C)CC(C)(O)C#CC(C)(O)CC(C)C (stereo not drawn) | inactive | inactive | inactive | inactive | inactive | inactive | inactive | inactive | inactive | inactive | inactive | inactive | 54.5 µM (active) | 54.5 µM (active) | inactive | inactive | – | – | – | – |
| CCCCC(CC)COP(=O)(OCC(CC)CCCC)OCC(CC)CCCC (stereo not drawn) | inactive | inactive | inactive | inactive | inactive | inactive | inactive | inactive | inactive | – | inactive | – | inactive | inactive | inactive | inactive | – | – | – | – |
| COc1ccc(C(=O)CC(=O)c2ccc(C(C)(C)C)cc2)cc1 | inactive | inactive | inactive | inactive | inactive | inactive | inactive | inactive | inactive | inactive | – | inactive | inactive | inactive | inactive | inactive | – | – | – | – |
| O=CCCCC=O | inactive | inactive | inactive | inactive | inactive | inactive | inactive | inactive | inactive | – | inactive | – | 2.17 µM (active) | inactive and 2.73 µM (active) | inactive | inactive | – | – | – | – |
| Nc1ncn([C@@H]2O[C@H](CO)[C@@H](O)[C@H]2O)c(=O)n1 | inactive | inactive | inactive | inactive | inactive | inactive | inactive | inactive | inactive | 3.01 µM (active) and 1.74 µM (active) | – | 1.88 µM (active) and 1.54 µM (active) | 1.88 µM (active) and 1.22 µM (active) | 841 nM (active) and 386 nM (active) | – | inactive | 3.38 µM (active) and 1.1 µM (active) | inactive | inactive | 5.96 µM (active) and 2.73 µM (active) |
| Nc1ccc(Cl)cc1Cl | inactive | inactive | inactive | inactive | inactive | inactive | inactive | inactive | inactive | inactive | – | – | inactive | inactive | inactive | inactive | – | – | – | – |
| Cc1c(OCC(F)(F)F)ccnc1CS(=O)c1nc2ccccc2[nH]1 (stereo not drawn) | inactive | inactive | inactive | inactive | inactive | inactive | inactive | inactive | inactive | – | inactive | inactive | inactive and 54.5 µM (active) | – | inactive | inactive | – | – | – | – |
| CCCc1c(OCCCCc2nn[nH]n2)ccc(C(C)=O)c1O | inactive | inactive | inactive | inactive | inactive | inactive | inactive | inactive | inactive | 23.9 µM (active) | inactive | 29.8 µM (active) | 29.8 µM (active) and inactive | 21.1 µM (active) and 54.5 µM (active) | inactive | inactive | – | – | – | – |
| O=C(c1ccccc1)c1ccccc1O | inactive | inactive | inactive | inactive | inactive | inactive | inactive | inactive | inactive | – | – | inactive | inactive | inactive | inactive | inactive | inactive | inactive | inactive | inactive |
| O=C(COc1ccc(Cl)cc1)N1CCN(Cc2ccc3c(c2)OCO3)CC1 | inactive | inactive | inactive | inactive | inactive | inactive | inactive | inactive | – | – | inactive | 29.8 µM (active) | 16.8 µM (active) and 54.5 µM (active) | 48.6 µM (active) | inactive | inactive | – | – | – | – |
| CC1=CCC(C(C)(C)O)CC1 (stereo not drawn) | inactive | inactive | inactive | inactive | inactive | inactive | inactive | inactive | – | – | inactive | inactive | inactive | inactive | inactive | inactive | inactive | inactive | inactive | inactive |
| CC(C)=CCC/C(C)=C\CO | inactive | inactive | inactive | inactive | inactive | inactive | inactive | inactive | inactive | – | – | – | inactive and 61.1 µM (active) | inactive | inactive | inactive | – | inactive | – | – |
| C[Si](C)(C)O[Si](C)(C)C | inactive | inactive | inactive | inactive | inactive | inactive | inactive | inactive | – | – | – | inactive | inactive | inactive | inactive | inactive | – | – | – | – |
| C[C@]12CCC(=O)C=C1CC[C@@H]1[C@@H]2C(=O)C[C@@]2(C)[C@H]1CC[C@]2(O)C(=O)CO | inactive | inactive | inactive | inactive | inactive | inactive | inactive | inactive | – | – | inactive | – | inactive and 61.1 µM (active) | inactive and 68.6 µM (active) | inactive | inactive | – | – | – | – |
| OCCO | inactive | inactive | inactive | inactive | inactive | inactive | inactive | inactive | – | – | inactive | – | inactive | inactive | inactive | inactive | inactive | inactive | inactive | inactive |
